Screen size: about 320,000 compounds; about 2,100 (0.66%) were called active. Another 53% or so got no clear call; they are omitted. Calls follow the shape of the dose curve; as a rule, active = well fitted inhibition curve with a large enough effect in the signal ratio, with a control signal flat (not every such curve was filed as active); inconclusive = small, poorly fitted or top-dose-only effect, or effect the other way, or a change in a side signal; inactive = flat fitted curve, though single readings scatter; the % refers to the signal ratio. Shown is part of a subset that was picked to be rich in actives.
Assay: qHTS Assay for Lipid Storage Modulators in Drosophila S3 Cells;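 as to cell number change: cells counted by Cell Tracker Red CMTPX staining in the red channel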; as to lipid storage change, negative = inhibition: % is scaled to controls: 0 for no effect and ±100 for the full control effect
Details: BODIPY lipid droplet fluorescence, 18-24 h, cells fed with added oleic acid; cell number change: measured here: cell count max response; series mostly up to 46.1 µM; lipid storage change, negative = inhibition: at the top concentration
Method in brief: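 Drosophila S3 cells loaded with oleic acid (400 uM, as added) and compounds at several concentrations; lipid droplets imaged by 488-nm laser-scanning cytometry, 500–530 nm intensity and object ratio to cell channel. Percent activity normalized to 20 uM Triacsin C.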
For `CCc1ccc(CN(C)C(=O)c2cc(COc3cccc4cnccc34)on2)cc1`, the “outcome” value was “inactive” and the cell number change was 14.5%. With `Cc1ccc2c(c1)C1CN(C)CCC1N2S(=O)(=O)c1ccc(C#N)cc1` (configuration not stated) the “outcome” value was “inactive” and the cell number change was -11.9%. For `O=C(Cc1ccccc1)Nc1nnc(-c2cccc([N+](=O)[O-])c2)s1`, the “lipid storage change, negative = inhibition” value was 2.31% (inactive) and the cell number change was -4.06%. With `Cn1c(-c2sc3cc(C(F)(F)F)cnc3c2-c2cccs2)n[nH]c1=S` the “lipid storage change, negative = inhibition” value was -9.3% (inactive) and the cell number change was -11.9%. With `COCCN(C(=O)c1ccccc1F)c1nc(-c2ccc(OC)cc2)cs1` the “outcome” value was “inactive” and the cell number change was -17.2%. With `CCCCNC(=O)C1CCN(Cc2ccc(OCc3ccccc3)cc2)CC1` the “lipid storage change, negative = inhibition” value was -3.1% (inactive) and the cell number change was -13%. In the case of `Cc1c(C)c2ccc(OC(C)C(=O)N3CC[C@@]4(O)CCCC[C@H]4C3)c(C)c2oc1=O` (some centres not stated), the Potency is reported as 5.8 µM (active) and the cell number change is reported as -28.5%. For `CCOC(=O)c1c(C)[nH]c(C=C2C(=O)CCCC2=O)c1O`, the “lipid storage change, negative = inhibition” value was -2.52% (inactive) and the cell number change was -4.56%. For `Cc1ccc2nc(-c3ccc4c(c3)NC(=O)CO4)cn2c1`, the “lipid storage change, negative = inhibition” value was 2.78% (inactive) and the cell number change was 4.69%. In the case of `Cc1cc(C)cc(OCC(=O)OCC(=O)NCc2cccs2)c1`, the “lipid storage change, negative = inhibition” value is reported as -2.88% (inactive) and the cell number change is reported as -3.19%. With `CC(=O)Nc1ccc(C(=O)OCC(=O)N2CCC(Cc3ccccc3)CC2)cc1` the Potency was 2.91 µM (active) and the cell number change was -6.23%. In the case of `Cn1c2ccccc2c(=O)c2ccc(C#Cc3ccc(N)cc3)cc21`, the “lipid storage change, negative = inhibition” value is reported as -0.819% (inactive) and the cell number change is reported as 2.27%. With `CCOc1ccc(OCC)c(NC(=O)CCNS(=O)(=O)c2cc(Br)cnc2N)c1` the Potency was 1.3 µM (active) and the cell number change was -2.69%. For `Cc1ccc2nc(NC(=O)CSc3nnc(C)c(=O)n3N)sc2c1`, the “lipid storage change, negative = inhibition” value was -29.4% (inactive) and the cell number change was 0.333%. For `COc1ccc(/C(O)=C2/C(=O)C(=O)N(CCCN(C)C)C2c2ccccc2)cc1Cl` (configuration not stated), the Potency was 13 µM (active) and the cell number change was 2.04%. In the case of `Cc1ccc(S(=O)(=O)N2CCOCC2)cc1NC(=O)COC(=O)CCC(=O)c1ccc(F)cc1`, the “outcome” value is reported as “inactive” and the cell number change is reported as 14.2%. For `COc1ccc(NS(=O)(=O)c2ccc3nc(COc4ccc5ccccc5c4)[nH]c3c2)cc1`, the Potency was 23.1 µM (active) and the cell number change was -9.6%. With `Cc1noc(C)c1COc1ccccc1C(=O)N(C)Cc1ccc(F)cc1` the cell number change was -12.5% and the lipid storage change, negative = inhibition was 19.1% [at 0.0737 µM] (inactive). For `COc1cccc(/C=C2\SC(=S)N(CCC(=O)N3CCCCC3CCO)C2=O)c1` (configuration not stated), the Potency was 8.2 µM (active) and the cell number change was -19.7%. For `CC[n+]1c(/C=C/C=C/N(C(C)=O)c2ccccc2)sc2ccccc21`, the “lipid storage change, negative = inhibition” value was -11.3% (inactive) and the cell number change was 10.1%. With `C/C(=N/NC(=O)c1ccncc1)c1ccccc1` the “lipid storage change, negative = inhibition” value was 27.6% (inactive) and the cell number change was -7.04%. For `COc1ccc(CNC(=O)C(c2ccccc2F)N(C(=O)c2csnn2)C2CC2)cc1` (configuration not stated), the “lipid storage change, negative = inhibition” value was 16.9% (inactive) and the cell number change was 9.27%. For `Cc1c(C(=O)N2CCCCC2)c(S(=O)(=O)NCCc2ccccc2)c(C)n1C`, the “outcome” value was “inactive” and the cell number change was -0.59%. For `COc1ccc(NC(=O)COC(=O)C2CC(=O)N(Cc3ccc(C)cc3)C2)cc1` (configuration not stated), the Potency was 2.06 µM (active) and the cell number change was -4.17%. For `O=C(NCc1c(Cl)cccc1Cl)c1ccc2nnsc2c1`, the “lipid storage change, negative = inhibition” value was 0.193% (inactive) and the cell number change was 12.5%. For `CNc1c(NS(=O)(=O)c2ccc(OC)c(Cl)c2)c(=O)oc2ccccc12`, the Potency was 16.4 µM (active) and the cell number change was -27.3%. For `COC(=O)c1ccc(OC(=O)CCN2C(=O)C3C4c5ccccc5C(c5ccccc54)C3C2=O)cc1` (configuration not stated), the “lipid storage change, negative = inhibition” value was -0.417% (inactive) and the cell number change was -1.2%. For `Cc1ccc(S(=O)(=O)N2CCN(C(=O)c3nn(C(C)C)c(=O)c4ccccc34)CC2)cc1C`, the “outcome” value was “inactive”. For `c1ccc(CSc2nnc(-c3ccco3)o2)cc1`, the “lipid storage change, negative = inhibition” value was 21.4% (inactive) and the cell number change was 29.7%. For `O=C(Nc1nnc(-c2cccs2)o1)C1CC1`, the “lipid storage change, negative = inhibition” value was -0.337% (inactive) and the cell number change was -5.18%. In the case of `COc1ccc(-c2nn(CCC#N)cc2C=C(C#N)C#N)cc1`, the “lipid storage change, negative = inhibition” value is reported as 3.12% (inactive) and the cell number change is reported as 16.7%. For `Cc1cccc(C)c1NC(=S)NN1CCN(C)CC1`, the Potency was 23.1 µM (active) and the cell number change was -31.3%. With `CCOC(=O)c1csc(NC(=O)c2cccs2)n1` the Potency was 20.6 µM (active) and the cell number change was -11.6%. With `O=C(c1ccccc1)N1CCN(CC(O)COC2CCCCC2)CC1` (configuration not stated) the “lipid storage change, negative = inhibition” value was 0.0284% (inactive) and the cell number change was 4.36%. In the case of `Cn1c(C(=O)Nc2ccccc2)cc2sccc21`, the “lipid storage change, negative = inhibition” value is reported as -9.82% (inactive) and the cell number change is reported as -17.5%. With `COc1ccc(C2CC(O)(c3ccccc3)Oc3cc(OC)cc(OC)c32)cc1` (configuration not stated) the “lipid storage change, negative = inhibition” value was -17.8% (inactive) and the cell number change was -14.8%. For `CCOC(=O)C(CCCOc1cccc(OC)c1)C(=O)OCC`, the “lipid storage change, negative = inhibition” value was 0.495% (inactive) and the cell number change was -10.4%. In the case of `Cc1cccc(NC(=S)NC2CCCC2)c1`, the “lipid storage change, negative = inhibition” value is reported as 17.3% (inactive) and the cell number change is reported as 10.6%. For `CCOC(=O)C1CCN(C(=O)Cn2cc(C(=O)C3CC3)c3ccccc32)CC1`, the “lipid storage change, negative = inhibition” value was 10.5% (inactive) and the cell number change was 3.64%. With `CCCCNc1c(-c2cccc(SC3CCCCC3)c2)nc2ccc(Cl)cn12` the “lipid storage change, negative = inhibition” value was 2.09% (inactive) and the cell number change was 5.29%. With `CCc1ccc(CNC(=O)C2CCN(S(=O)(=O)N3CCC4(CC3)OCCO4)CC2)cc1` the “lipid storage change, negative = inhibition” value was 2.59% (inactive) and the cell number change was 0.101%. With `Cc1cc(C(=O)N/N=C/c2cccn2C)no1` the “outcome” value was “inactive” and the cell number change was 6.61%. With `COCc1ccc(C(=O)N(C)C2CCCN(Cc3ccccc3F)C2)o1` (configuration not stated) the “lipid storage change, negative = inhibition” value was -23% (inactive) and the cell number change was -1.36%. With `Cc1cccc2cc3c(N)c(C(=O)Nc4ccc(N5CCOCC5)cc4)sc3nc12` the “lipid storage change, negative = inhibition” value was 5.73% (inactive) and the cell number change was -1.66%. With `COc1ccc(CNC(=O)C2=CC(c3ccc(OC)c(OC)c3)=NS(=O)(=O)N2C)cc1` the “lipid storage change, negative = inhibition” value was -14.8% (inactive) and the cell number change was -8.36%. For `COc1cc(/C=C/C(=O)O)cc(S(=O)(=O)NCCO)c1OC`, the “lipid storage change, negative = inhibition” value was -2.02% (inactive) and the cell number change was -11.7%. In the case of `Cc1c(C(=O)OC(C)C)nnn1-c1nonc1N`, the “lipid storage change, negative = inhibition” value is reported as -3.46% (inactive) and the cell number change is reported as 7.24%. In the case of `Cc1ccc(S(=O)(=O)Nc2nc3ccccc3nc2NCc2ccc3c(c2)OCO3)cc1C`, the “lipid storage change, negative = inhibition” value is reported as 1.16% (inactive) and the cell number change is reported as -0.718%. In the case of `Cc1nc2ccccc2nc(C)c1=NO`, the “lipid storage change, negative = inhibition” value is reported as 8.33% (inactive) and the cell number change is reported as 8.5%. For `Cc1ccc(NC2OC(CO)C(O)C2O)cc1[N+](=O)[O-]` (configuration not stated), the “lipid storage change, negative = inhibition” value was -8.08% (inactive) and the cell number change was -2.09%. In the case of `CCCCC(CC)CNC(=O)C(Cc1ccccc1)NS(=O)(=O)c1ccc2c(c1)CCC(=O)N2` (configuration not stated), the “lipid storage change, negative = inhibition” value is reported as 0.0744% (inactive) and the cell number change is reported as 9.41%. With `COc1ccc(C2CC(=O)c3sc(NC(C)=O)nc3C2)cc1` (configuration not stated) the “lipid storage change, negative = inhibition” value was -1.03% (inactive) and the cell number change was 20.9%. In the case of `O=C(CN1C(=O)c2ccccc2C1=O)Nc1ccccc1C(=O)NC1CCCCCC1`, the “lipid storage change, negative = inhibition” value is reported as 5.16% (inactive) and the cell number change is reported as 2.31%. With `CCCCCCC(=O)Nc1nc(C)c(-c2csc(Nc3ccc(Cl)cc3)n2)s1` the “lipid storage change, negative = inhibition” value was -12% (inactive). With `Nc1ccc(-c2nnc(-c3ccccc3)o2)cc1` the Potency was 18.4 µM (active). In the case of `CC(=O)c1c(C)nn(-c2ccccc2)c1C`, the “lipid storage change, negative = inhibition” value is reported as 7.42% (inactive) and the cell number change is reported as 16.2%. In the case of `CCCCC1C(=O)CC[C@H]2[C@@H]1CC(=O)[C@@H]2C/C=C\CCCC(=O)O` (some centres not stated), the Potency is reported as 9.2 µM (active) and the cell number change is reported as -6.62%. For `CCOc1ccc(N=C2NC(=O)/C(=C/C(=O)OC)S2)cc1`, the Potency was 25.9 µM (active). In the case of `CC(=O)Nc1ccc(NC(=O)CSc2ccc([N+](=O)[O-])cn2)cc1`, the “lipid storage change, negative = inhibition” value is reported as 8.29% (inactive) and the cell number change is reported as 0.135%. With `O=C1NC(c2ccccc2Cl)Nc2ccccc21` (configuration not stated) the “lipid storage change, negative = inhibition” value was -6.86% (inactive) and the cell number change was -2.9%. For `COc1cccc(CNC(=O)CC2Sc3ccccc3NC2=O)c1` (configuration not stated), the “outcome” value was “inactive”.
Potency is read from the fitted curve at half-maximal effect.
